Whole data set: some 68,000 sequences, median “fluorescence intensity (a.u.)” near 9,100, cut for the highest 2% near 16,000. The entries come from a sample that favours the highest values as a whole.

Sequence of OsWRKY34 (Q0JBA9 entry or part of it): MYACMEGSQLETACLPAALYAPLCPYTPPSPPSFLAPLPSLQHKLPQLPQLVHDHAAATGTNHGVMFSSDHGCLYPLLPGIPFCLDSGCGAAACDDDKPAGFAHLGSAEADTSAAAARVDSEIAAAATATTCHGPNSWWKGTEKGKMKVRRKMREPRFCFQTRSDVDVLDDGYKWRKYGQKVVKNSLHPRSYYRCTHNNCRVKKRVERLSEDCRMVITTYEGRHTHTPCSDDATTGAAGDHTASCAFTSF

For the assay, the target named is OsWRKY34 (Oryza sativa, UniProt Q0JBA9 1-250). Briefly: protein-binding microarray (RPBM); PBS, 2% BSA, 51.3 ng/ul salmon testes DNA, 50 uM zinc acetate, 200 nM TF, 25 C, 1 h; high values mean tight binding. The settings on record: protein: recombinant; tags: N-terminal polyhistidine and DsRed monomer fusion (pET32a); label: CyDye5-dUTP incorporated in the synthesized complementary strand; 3' TTTTT single-stranded linker to array surface; dsDNA, one strand shown. In short, it runs like this:
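Transcription factors were each fused at the N-terminus to a polyhistidine tag plus DsRed and expressed in E. coli BL21-CodonPlus before Ni–NTA purification. Binding to a double-stranded custom Agilent array was carried out with 200 nM protein at 25 °C for 1 h in PBS, 2% BSA, salmon testes DNA and 50 µM zinc acetate. The binding signal is per-feature fluorescence intensity, in arbitrary units, on an Axon 4000B scanner.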
With “GACCTTTACTTTTTCATCCTACCTAAATGCATATTCCAATCGGAGTCACCTAGTGCAG”, the binding signal was 9320 fluorescence intensity (a.u.).
The result for “GAAAGATGATTTGGCAAGTAAATAAATAAGAAAAGAGAAGCGGAGTCACCTAGTGCAG” reads 62600 fluorescence intensity (a.u.); that for “GTGAGGACGGCCTGCGGGTGCATGCGGGCGCAACAAGTAGCGGAGTCACCTAGTGCAG”, 17500 fluorescence intensity (a.u.); that for “TCTCCTCTCTCTCTCTTCTTCCCGGGGAGGCGGGGAGCGGCGGAGTCACCTAGTGCAG”, 11700 fluorescence intensity (a.u.).
The result for “ACGCAGGGGAGGGAGGGAGCGGTGGTGGTGGCGGCGGCGCCGGAGTCACCTAGTGCAG” reads 14000 fluorescence intensity (a.u.); that for “TCTGAAGATGAGAGAGAGCTCACAGTTTATGGTTTTTGTACGGAGTCACCTAGTGCAG”, 8830 fluorescence intensity (a.u.); that for “CCTACACACGAAACCTCCGCGCCTCATCCGGGCTTCGCGACGGAGTCACCTAGTGCAG”, 10600 fluorescence intensity (a.u.).
Take “CCTTTTGGACGTACGTCGATAGTTGGGTAAATATGAAAAACGGAGTCACCTAGTGCAG”: the binding signal was 11400 fluorescence intensity (a.u.).
For “CGGCAGTGTTCTTTTTTTTTTACACGCGTTTTTTTTTACACGGAGTCACCTAGTGCAG” the value was 10800 fluorescence intensity (a.u.); for “GTGGCCTTTGGGAGCGGTGACCTGCTGCTCCATCCTTCATCGGAGTCACCTAGTGCAG”, 9620 fluorescence intensity (a.u.); for “ACTCACACTAGCTTGAAACTATCTGCGTACTCAAATTCAACGGAGTCACCTAGTGCAG”, 8080 fluorescence intensity (a.u.).
In the case of “CTCGTACTAGGGTGTCATGCTGTTGGTTCCGGTGAATCTTCGGAGTCACCTAGTGCAG”, the binding signal is 8270 fluorescence intensity (a.u.).
“CATCGTTGACCAAGAATAAGAACAGCGAATTTGCATAATGCGGAGTCACCTAGTGCAG”: the binding signal was 14700 fluorescence intensity (a.u.).
For the sequence “TTACTCTACTCATTTAGCTTTTGGTTGGTTGGTTCCCTTCCGGAGTCACCTAGTGCAG”, the binding signal is 14400 fluorescence intensity (a.u.).
The result for “GTACACCGAAAGAAACCAACTCGTGTCCATCCATCCGTCTCGGAGTCACCTAGTGCAG” reads 8070 fluorescence intensity (a.u.); that for “ACGCGGGGATGGATGATGGTGGTGGCGGCGAGGGGATGATCGGAGTCACCTAGTGCAG”, 9170 fluorescence intensity (a.u.); that for “GGTTTAGGCTGTGTTTAGTTCTTTTTTTAATTTTTTTTAACGGAGTCACCTAGTGCAG”, 16500 fluorescence intensity (a.u.).
In the case of “GGTCATTCATGTATTTTTCTTGCGTTTTGCAATCCTCTGTCGGAGTCACCTAGTGCAG”, the binding signal was 11200 fluorescence intensity (a.u.).
For “TTTTTATTCCACCGCTTTGTCGTTCTCGCAATCTCGCTGTCGGAGTCACCTAGTGCAG” the value was 17700 fluorescence intensity (a.u.); for “CTCTCGCTCTTTTATTTTTTTTCCTTGTTTCCTTTCGTGTCGGAGTCACCTAGTGCAG”, 12100 fluorescence intensity (a.u.).
The result for “TTGTAAGTTTGTGTGTAGGAAAGTTTTGATGTGAGGAAAACGGAGTCACCTAGTGCAG” reads 9150 fluorescence intensity (a.u.); that for “CGACGCGCCATCGCCTCGCCTCTCACCTACTGCCTCGTCCCGGAGTCACCTAGTGCAG”, 8820 fluorescence intensity (a.u.); that for “CAGTTTCATCCCTAGGTGGTGGTGGCGGTGCGTGGAGTGACGGAGTCACCTAGTGCAG”, 16600 fluorescence intensity (a.u.).
Turning to “TTCTTTTCTTTTTTTCTTTGCGGGGATTTCATATAGGATTCGGAGTCACCTAGTGCAG”, the binding signal was 8510 fluorescence intensity (a.u.).
With “GCACCCCTGTTTTCTCAGCGATCATGGCTGTAATACTGAACGGAGTCACCTAGTGCAG”, the binding signal is 8070 fluorescence intensity (a.u.).
For “ATATAGGGGTTGGTCTTCCACGTCAAATTTGGGGTAGATACGGAGTCACCTAGTGCAG” the value was 10200 fluorescence intensity (a.u.).
On to “GTGGGTGTTTGCGAGCTTTTGTTCGTATGCTTTTTTACTTCGGAGTCACCTAGTGCAG”, for which the binding signal was 9960 fluorescence intensity (a.u.).
The result for “GCTTCACCTTCGGCTTCGACTTCGGCTTCGTTTCCTCTTCCGGAGTCACCTAGTGCAG” reads 18600 fluorescence intensity (a.u.); that for “AAACCTCCACCACCACCGCCACCACCGCCGCGCAAAACCCCGGAGTCACCTAGTGCAG”, 8700 fluorescence intensity (a.u.).
For “ATTTTGGTACTACTCTATATTTTAGTTTGCAGCTTGTGCTCGGAGTCACCTAGTGCAG” the value was 10600 fluorescence intensity (a.u.); for “GGGGTGGCGGCGGCGGCTGCGCGCGGGCGGTGGCGCGGGGCGGAGTCACCTAGTGCAG”, 12000 fluorescence intensity (a.u.).
For “TATTTGACGTCGTTGACTTTTTAAAACATGTTTGACCATTCGGAGTCACCTAGTGCAG” the value was 30200 fluorescence intensity (a.u.).
Turning to “TGTTTGACTTTTTTCTTGGTTAAAATTCTTTAAATTTGATCGGAGTCACCTAGTGCAG”, the binding signal was 18900 fluorescence intensity (a.u.).
With “ATTGTATTCCTACTTGGACTCTTATTTTCTTTTCTAATTTCGGAGTCACCTAGTGCAG”, the binding signal is 10300 fluorescence intensity (a.u.).
For “GAAATGTGGGAGGGGTTTTCTTACAAATGTTATATAGACACGGAGTCACCTAGTGCAG” the value was 13900 fluorescence intensity (a.u.); for “CCACGATCACATTCACCTCCCATCCCACGACGTTGCTCTCCGGAGTCACCTAGTGCAG”, 8850 fluorescence intensity (a.u.); for “TGTGCTTCTTTTTTTAATTTCTCTCTCTGTTTGCTTCTCTCGGAGTCACCTAGTGCAG”, 9720 fluorescence intensity (a.u.).
For “ATCAAATGGTCATTCCAACGGTTGTCCTGTGCTTTTGTAACGGAGTCACCTAGTGCAG” the value was 8020 fluorescence intensity (a.u.).
For “TCTTGATTTTTGCATTAGTAGTAGTTGCGTCTTATATTTTCGGAGTCACCTAGTGCAG” the value was 12100 fluorescence intensity (a.u.); for “TTGACTTTGTTTAAAGTCAAACTGCTTCAAGTTTGACTAACGGAGTCACCTAGTGCAG”, 9550 fluorescence intensity (a.u.); for “ATTCTCAAATACCACTCGGGCCCACATGTCAGCCTTACTCCGGAGTCACCTAGTGCAG”, 8200 fluorescence intensity (a.u.).
For the sequence “AGGTAATCATATTGTTGTTATTCGTGGATGGGGTGGGCTCCGGAGTCACCTAGTGCAG”, the binding signal was 16400 fluorescence intensity (a.u.).
As for “TTTTTTTCTCCTTTCCTTCTTCTCTCTCTCTCTTTTTTTTCGGAGTCACCTAGTGCAG”, the binding signal was 8870 fluorescence intensity (a.u.).
“GAGGGGAGGAAGAAGAGGTGGGTGAGAATGACACGTGGGGCGGAGTCACCTAGTGCAG”: the binding signal was 10600 fluorescence intensity (a.u.).

These data come from article PMC7819943, “Rice protein-binding microarrays: a tool to detect cis-acting elements near promoter regions in rice”.
